Compounds with a hit are over-represented: about 2.9% of the library has one in this group of screens.
Mtb FBA inh: Mtb FBA enzyme inhibitors, primary screen, biochemical, fluorescence, strain H37Rv; Fructose-bisphosphate aldolase (Mycobacterium tuberculosis (strain ATCC 25618 / H37Rv)), …; purified M. tuberculosis FBA, fluorescence read-out; inhibition, % at 1 µM; 2.3% of 360,000 active; AID 588726, 2011;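 also: 0% = vehicle and 100% = reference inhibitor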
Target sequence (P9WQA3 whole entry, looked up): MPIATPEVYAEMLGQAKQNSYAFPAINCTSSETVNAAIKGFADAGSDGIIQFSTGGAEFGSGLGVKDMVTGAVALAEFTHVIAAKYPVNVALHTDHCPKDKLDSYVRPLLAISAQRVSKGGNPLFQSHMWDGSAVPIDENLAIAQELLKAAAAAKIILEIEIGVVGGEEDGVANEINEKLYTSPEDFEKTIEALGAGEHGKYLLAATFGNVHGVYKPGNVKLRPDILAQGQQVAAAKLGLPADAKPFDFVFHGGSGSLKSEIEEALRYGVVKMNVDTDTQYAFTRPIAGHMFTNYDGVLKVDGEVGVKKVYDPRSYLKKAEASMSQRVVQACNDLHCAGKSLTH
Mtb hypoxia rep: PubChem AID 1159583; M. tuberculosis hypoxia-regulated fluorescent reporter, fluorescence; fluorescence inhibition, % (no concentration beside the values); 0.1% of 300,000 active; in the data active = fluorescence inhibition mostly above about 23%, no sharp cut-off; inactive = mostly below about 17%
GDH-TPI counter-1: GDH-TPI coupling enzyme inhibitors, primary screen, artefact control for M. tuberculosis FBA inhibitor project, biochemical, absorbance, full deck; GDH-TPI coupled enzyme counterscreen, NADH absorbance; AID 588335, 2011; 1.2% of 360,000 active; inhibition, % at 4.8 µM; in the data active = inhibition above about 30%;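 also: 0% = DMSO wells and 100% = wells lacking the enzyme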
FadD28 binding: inhibitors of FadD28 bisubstrate probe binding, primary screen, biochemical, fluorescence polarization, single point; 0.22% of 360,000 active; AID 588549, 2011; Mycobacterium tuberculosis FadD28 fatty-acid-AMP ligase; inhibition, % at 12.5 µM; in the data active = inhibition above about 8.5%, passing the limit was not always enough
BioA inh: M. tuberculosis BioA enzyme inhibitors, primary screen, biochemical, plate reader, single point, HTS. 7,8-diaminopelargonic acid synthase BioA (Mycobacterium tuberculosis). purified M. tuberculosis BioA enzyme. inhibition, % at 9.99 µM. 0.096% of 360,000 active; in the data active = inhibition above about 40%
Mtb FBA inh conf: M. tuberculosis aldolase blockers, biochemical, fluorescence, strain H37Rv, confirmation; shares compounds with Mtb FBA inh; purified M. tuberculosis FBA, fluorescence read-out; inhibition, % at 1 µM; 78% of 5,600 active;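 also: 0% = vehicle wells and 100% = reference inhibitor wells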
GDH-TPI counter-2: GDH-TPI coupling enzyme inhibitors, artefact control for M. tuberculosis FBA inhibitor project, biochemical, fluorescence, high throughput; shares compounds with Mtb FBA inh; GDH-TPI coupled enzyme counterscreen; inhibition, % at 1 µM; 81% of 5,600 active; AID 652141, 2013; in the data active = inhibition above about 10%
* = called active by the depositor. Rule as the data show it, unless noted: active = inhibition above about 27%; inactive = the rest.

Screening COc1ccccc1-c1cnc2c(c1)C(=O)N([C@@H](C)CO)C[C@@H](C)[C@H](CN(C)Cc1ccccc1)O2 returned BioA inh 12.5.
Screening COc1ccc(CNC(=O)c2c([S-])n(-c3ccc(C)cc3)c3cccc[n+]23)cc1 returned Mtb FBA inh 35.9*, Mtb hypoxia rep 6.7, GDH-TPI counter-1 5.1, FadD28 binding -0.6, Mtb FBA inh conf 69.9* and GDH-TPI counter-2 96.6*.
COc1cc(/C=C2/SC(N)=NC2=O)ccc1Oc1ccc([N+](=O)[O-])cc1[N+](=O)[O-] was read as Mtb FBA inh -1.6, Mtb hypoxia rep 24.7, GDH-TPI counter-1 26.2, FadD28 binding -2.7 and BioA inh -0.9.
For CCOC(=O)C1=C(C)NC2=C(C(=O)CCC2)C1c1cccnc1 (stereo not given) the results were Mtb FBA inh 36.1*, Mtb hypoxia rep -8.3, GDH-TPI counter-1 13.1, FadD28 binding -1.9, BioA inh 0.4, Mtb FBA inh conf 9.4 and GDH-TPI counter-2 4.1.
`Nc1c(S(=O)(=O)c2ccccc2)c2nc3ccccc3nc2n1CCN1CCOCC1` gave Mtb FBA inh 46.8*, Mtb hypoxia rep -4.0, GDH-TPI counter-1 15.0, FadD28 binding -2.4, Mtb FBA inh conf 70.0* and GDH-TPI counter-2 55.0*.
`O=C(N[C@@H]1C=C[C@H](CC(=O)N2CCc3ccccc3C2)O[C@H]1CO)C1CC1` gave BioA inh -0.7.
For Cc1c(-n2cc(C(=O)O)c(=O)c3cc(F)c(N4CCCC4)c(F)c32)c(=O)n(-c2ccccc2)n1C the results were Mtb FBA inh -1.1, Mtb hypoxia rep 2.3, GDH-TPI counter-1 -0.6, FadD28 binding -1.7 and BioA inh -1.2.
`O=C(Nc1cc(F)ccc1F)N[C@H]1CC[C@H](CCNC(=O)c2cnccn2)O[C@H]1CO` gave BioA inh 0.9.
CCOc1ccc(C(=O)NCc2ccco2)cc1OCC was read as Mtb FBA inh 1.7, Mtb hypoxia rep -0.4, GDH-TPI counter-1 3.7, FadD28 binding -1.7 and BioA inh -2.9.
Screening Cc1ccc(-n2ncc3c(NCCCN4CCCC4=O)ncnc32)c(C)c1 returned Mtb FBA inh 2.3, Mtb hypoxia rep 5.7, GDH-TPI counter-1 2.8 and FadD28 binding 1.1.
For CCS(=O)(=O)NCCc1csc(-c2ccc(OC)c(OC)c2)n1 the results were Mtb FBA inh 54.6*, Mtb hypoxia rep -0.9, GDH-TPI counter-1 11.6, FadD28 binding -1.0, Mtb FBA inh conf -2.7 and GDH-TPI counter-2 -5.0.
Screening CC1(C)OC2CC3C4CC(F)C5=CC(=O)C=C[C@]5(C)C4C(O)C[C@]3(C)[C@]2(C(=O)CO)O1 (stereo not given in full) returned Mtb hypoxia rep 3.2.
Screening OC[C@H]1[C@H]2c3ccccc3NC[C@H]2N1Cc1ccccc1Cl returned BioA inh -2.9.
CCN1CCCC1Cn1cnc2c([nH]c3ccc(OC)cc32)c1=O (stereo not given) was read as Mtb FBA inh 57.3*, Mtb hypoxia rep 11.1, GDH-TPI counter-1 -1.3, FadD28 binding -2.7, BioA inh -0.9, Mtb FBA inh conf 156.6* and GDH-TPI counter-2 125.5*.
Screening CCN1C(=O)c2cccc3c(S(=O)(=O)N4CCNCC4)ccc1c23 returned Mtb FBA inh 27.8*, Mtb hypoxia rep 2.7, GDH-TPI counter-1 21.4, FadD28 binding 0.5, BioA inh -5.7, Mtb FBA inh conf 73.2* and GDH-TPI counter-2 65.1*.
For CC(C)c1ccc(C(=O)Nc2ccc(CN3CCOCC3)cc2)cc1 the results were Mtb FBA inh 69.0*, Mtb hypoxia rep 5.3, GDH-TPI counter-1 4.0, FadD28 binding 0.0, BioA inh -0.7, Mtb FBA inh conf 195.6* and GDH-TPI counter-2 191.3*.
Screening CCOc1c2ccc(C(=O)NCc3ccco3)cc2nn1CCOC returned Mtb FBA inh 39.2*, Mtb hypoxia rep 1.4, GDH-TPI counter-1 6.0, FadD28 binding 0.4, BioA inh -1.0, Mtb FBA inh conf active and GDH-TPI counter-2 active.
`CS(=O)(=O)NN1C(=O)c2ccccc2NC1c1cccc(O)c1` (stereo not given) gave Mtb FBA inh 40.9*, Mtb hypoxia rep -8.5, GDH-TPI counter-1 8.3, FadD28 binding -0.7, BioA inh -0.5, Mtb FBA inh conf 111.9* and GDH-TPI counter-2 81.0*.
Screening COc1ccccc1-c1oc2ccccc2c1C#CC(C)(C)O returned Mtb FBA inh 54.6*, Mtb hypoxia rep -3.9, GDH-TPI counter-1 13.6, FadD28 binding -8.5, BioA inh 0.0, Mtb FBA inh conf active and GDH-TPI counter-2 active.
Screening CCOC(=O)c1sc2nc(C)nc(NCc3ccc(F)cc3)c2c1C returned Mtb FBA inh 41.2*, Mtb hypoxia rep 3.5, GDH-TPI counter-1 14.9, FadD28 binding 2.1, BioA inh -1.4, Mtb FBA inh conf 44.3* and GDH-TPI counter-2 45.6*.
Screening Cc1ccc(C)c(NC(=O)Cn2c(=O)n(-c3ccc(CC(=O)NCC4CCCO4)cc3)c(=O)c3ccccc32)c1 (stereo not given) returned Mtb hypoxia rep 4.8.
Cc1csc(NC(=O)c2cc3c(s2)-c2ccccc2OC3)n1 was read as Mtb FBA inh 39.3*, Mtb hypoxia rep 0.6, GDH-TPI counter-1 18.8, FadD28 binding -5.5, BioA inh -0.5, Mtb FBA inh conf 123.3* and GDH-TPI counter-2 102.0*.
For CC(C)Cn1cc(C(=O)N2CCOCC2)c2c3ccccc3n(C)c2c1=O the results were Mtb FBA inh 40.6*, Mtb hypoxia rep 9.5, GDH-TPI counter-1 5.4, FadD28 binding 1.0, BioA inh -0.2, Mtb FBA inh conf 42.5* and GDH-TPI counter-2 25.8*.
Screening Cc1nc2ccccn2c1-c1nnco1 returned Mtb FBA inh 35.6*, GDH-TPI counter-1 3.0, FadD28 binding 0.1, BioA inh 0.3, Mtb FBA inh conf 4.7 and GDH-TPI counter-2 -3.6.
Screening Cc1ccc(-c2cc(C(=O)N3CCN(c4ccc(F)cc4)CC3)c3ccccc3n2)o1 returned Mtb FBA inh 12.4, GDH-TPI counter-1 20.6, FadD28 binding -1.7 and BioA inh -1.1.
O=C(Nc1sccc1C(=O)NCc1ccco1)c1cccnc1 was read as Mtb FBA inh 0.7, Mtb hypoxia rep 4.1, GDH-TPI counter-1 32.2* and FadD28 binding -0.8.
Screening COc1ccc2c(c1OC)C(=O)N1C2SC(C)(C)[C@H]1C(=O)NCC(C)C (stereo not given in full) returned Mtb FBA inh 152.0*, Mtb hypoxia rep -1.8, GDH-TPI counter-1 2.8 and BioA inh 0.4.

Screens (PubChem BioAssay)
